According to the supplement of paper PMC8975748:
Counter-ions that a name gives are not always drawn.

Tested on: Saccharomyces cerevisiae BY4741 SeMeCo community
Assay: z-score of subpopulation abundance vs DMSO median, subpopulation auxotrophic for HLM; higher = larger share of this subpopulation than in DMSO controls
Conditions: 10 µM; 24 h; SM minimal medium; subpopulation (auxotrophy): HLM
Method: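 Fluorescent four-plasmid SeMeCo (self-establishing metabolically cooperating S. cerevisiae BY4741 community; plasmids pH-mRuby2, pL-mWasabi, pU-eCFP, pM-TagRFP657) was grown 24 h in minimal SM medium with each Selleck FDA-approved drug at 10 µM in 384-well plates. Cells were fixed and imaged by high-content confocal microscopy. For each auxotrophic subpopulation (and the prototroph), a z-score gives the deviation from the DMSO vehicle-control population median.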

Structure (SMILES) | z-score of subpopulation abundance
OC(c1cc(C(F)(F)F)nc2c(C(F)(F)F)cccc12)C1CCCCN1 (stereo not given) [Mefloquine HCl] | 0
CC1=C(C(=O)O)N2C(=O)[C@@H](NC(=O)[C@H](N)C3=CCC=CC3)[C@H]2SC1 [Cefradine] | 0.04
Cc1nc2n(c(=O)c1CCN1CCC(c3noc4cc(F)ccc34)CC1)CCCC2 [Risperidone] | 0.11
Cc1cnc(NC(=O)C2=C(O)c3ccccc3S(=O)(=O)N2C)s1 [Meloxicam] | -1.09
Cc1ccc(Sc2ccccc2N2CCNCC2)c(C)c1 [Vortioxetine] | 0.2
COc1ccc(CNc2nc(N3CCC[C@H]3CO)ncc2C(=O)NCc2ncccn2)cc1Cl [Avanafil] | -0.87
CC(C(O)c1ccc(O)cc1)N1CCC(Cc2ccccc2)CC1 (stereo not given) [Ifenprodil Tartrate] | -0.92
CCn1cc(C(=O)O)c(=O)c2cc(F)c(N3CCN(C)CC3)cc21 [Pefloxacin Mesylate Dihydrate] | 0.88
Cn1nnc(-c2ccc(-c3ccc(N4C[C@H](COP(=O)(O)O)OC4=O)cc3F)cn2)n1 [Tedizolid Phosphate] | -0.8
C[C@H](NCc1ccc(OCc2cccc(F)c2)cc1)C(N)=O [Safinamide] | 1.35
Oc1c(Cl)cc(Cl)c(Cl)c1Cc1c(O)c(Cl)cc(Cl)c1Cl [Hexachlorophene] | 8.62
COc1ccc([C@@H]2Sc3ccccc3N(CCN(C)C)C(=O)[C@@H]2OC(C)=O)cc1 [Diltiazem HCl] | -0.37
Cc1ccc(S(=O)(=O)NC(=O)NN2CC3CCCC3C2)cc1 (stereo not given) [Gliclazide] | -0.16
CC[C@H]1OC(=O)[C@H](C)[C@@H](O[C@H]2C[C@@](C)(OC)[C@@H](O)[C@H](C)O2)[C@H](C)[C@@H](O[C@@H]2O[C@H](C)C[C@H](N(C)C)[C@H]2O)[C@](C)(O)C[C@@H](C)/C(=N\OCOCCOC)[C@H](C)[C@@H](O)[C@]1(C)O [Roxithromycin] | -0.45
CC(=O)[C@H]1CC[C@H]2[C@@H]3CCC4=CC(=O)CC[C@]4(C)[C@H]3CC[C@]12C [Progesterone] | -0.24
O=C1CN2Cc3c(ccc(Cl)c3Cl)N=C2N1 [Anagrelide HCl] | 1.02
O=C1[C@H]2CCCC[C@H]2C(=O)N1CCCCN1CCN(c2nsc3ccccc23)CC1 [Perospirone hydrochloride] | 0.02
Nc1ccc(/N=N/c2ccccc2)c(N)n1 [Phenazopyridine HCl] | 0.39
COC(=O)C1=C(C)NC(C)=C(C(=O)OCCN2CCN(C(c3ccccc3)c3ccccc3)CC2)C1c1cccc([N+](=O)[O-])c1 (stereo not given) [Manidipine 2HCl] | 1.42
O=C(O)c1cn(-c2ccc(F)cc2)c2cc(N3CCNCC3)c(F)cc2c1=O [Sarafloxacin HCl] | -0.84

Structure (SMILES) | z-score of subpopulation abundance
COc1c(N2CCNC(C)C2)c(F)cc2c(=O)c(C(=O)O)cn(C3CC3)c12 (stereo not given) [Gatifloxacin] | -0.34
CCCCCCCCCCCCCCCC[N+](C)(C)C [Cetrimonium Bromide (CTAB)] | 50.7
Cc1cc(C)nc(NS(=O)(=O)c2ccc(N)cc2)n1 [Sulfamethazine Sodium Salt] | -0.15
CO[C@@H]1[C@@H](OC(N)=O)[C@@H](O)[C@H](Oc2ccc3c(O)c(NC(=O)c4ccc(O)c(CC=C(C)C)c4)c(=O)oc3c2C)OC1(C)C [Novobiocin Sodium] | 0.81
c1ccc(-c2ccc(C(c3ccccc3)n3ccnc3)cc2)cc1 (stereo not given) [Bifonazole] | 2.32
CC1=Nc2ccc(Cl)cc2S(=O)(=O)N1 [Diazoxide] | -1.55
CN(C)CCc1c[nH]c2ccc(Cn3cncn3)cc12 [Rizatriptan Benzoate] | 0.35
CN(C)C[C@@H]1CCn2cc(c3ccccc32)C2=C(C(=O)NC2=O)c2cn(c3ccccc23)CCO1 | 0.91
O=C(Nc1c(Cl)cncc1Cl)c1ccc(OC(F)F)c(OCC2CC2)c1 [Roflumilast] | -0.77
CO/N=C(\C(=O)N[C@@H]1C(=O)N2C(C(=O)O)=C(CSC(=O)c3ccco3)CS[C@H]12)c1csc(N)n1 [Ceftiofur] | 0.23
CN1[C@@H]2CC[C@H]1C[C@@H](OC(=O)c1c[nH]c3ccccc13)C2 [Tropisetron HCl] | -0.38
O=C1CN(/N=C/c2ccc(-c3ccc([N+](=O)[O-])cc3)o2)C(=O)N1 [Dantrolene sodium] | 1.18
O=C(c1ccccc1)c1ccc2n1CCC2C(=O)O (stereo not given) [Ketorolac tromethamine salt] | -0.09
COC(=O)C1=C(C)NC(C)=C(C(=O)OC(C)(C)CN(C)CCC(c2ccccc2)c2ccccc2)C1c1cccc([N+](=O)[O-])c1 (stereo not given) [Lercanidipine] | 1.04
Nc1ccc(S(=O)(=O)Nc2nccs2)cc1 [Sulfathiazole] | -0.42
CCN(CC)C(=O)N1CCN(C)CC1 [Diethylcarbamazine citrate] | 0.15
CCc1cccc2c3c([nH]c12)C(CC)(CC(=O)O)OCC3 (stereo not given) [Etodolac] | -0.82
CCn1cc(C(=O)O)c(=O)c2cc(F)c(N3CCNCC3)cc21 [Norfloxacin] | -0.51
COc1ccc(C(Cl)=C(c2ccc(OC)cc2)c2ccc(OC)cc2)cc1 [Chlorotrianisene] | 3.27
CC(C)[C@H]1CC[C@H](C(=O)N[C@H](Cc2ccccc2)C(=O)O)CC1 [Nateglinide] | 0.89
